Results taken from PubChem BioAssay (NCATS).
Records with an inconclusive call do not appear. Values without a mark were called inactive. Calls follow the shape of the dose curve; as a rule, active = well fitted cell-killing curve with a large enough effect; inconclusive = small, poorly fitted or top-dose-only effect; inactive = flat fitted curve, though single readings scatter.

test: qHTS of pediatric cancer cell lines to identify multiple opportunities for drug repurposing: Primary screen for BT-12 cells (AID 1347101); conditions: BT-12 viability, CellTiter-Glo luminescence, 48 h; series mostly up to 57.3 µM; activity change, negative = cytotoxic: at the top concentration;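 also: plate controls were DMSO for no effect and bortezomib positive control for full effect; nearly all actives have a fitted effect of over 25% in size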
In short: (§1)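 Cells (500-1,000/well) rested 5 h, then received compounds for 48 h; metabolically active cells were measured by CellTiter-Glo luminescence. Final concentrations spanned up to 46 µM (MIPE, 11-point) or 0.59 nM-46 µM (NPC, 8-point) in primary screens, 11-point in follow-ups.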

SMILES | activity change, negative = cytotoxic
Cn1c(=O)c2c(ncn2CC(=O)O)n(C)c1=O | 8.98%
O=[N+]([O-])c1nccn1CO[C@@H](CO)[C@H](O)CO | -0.0189%
CC(=O)OCC(=O)Nc1cc(C#N)cc(NC(=O)COC(C)=O)c1Cl | 12.3%
CC1(C)O[C@@H]2C[C@H]3[C@@H]4C[C@H](F)C5=CC(=O)C=C[C@]5(C)[C@@]4(F)[C@@H](O)C[C@]3(C)[C@]2(C(=O)CO)O1 | -8.84%
CCCC(=O)Nc1ccc(O)c(C(C)=O)c1 | 11.3%
O=[N+]([O-])c1cncn1CCN1CCOCC1 | 11.6%
CCOc1ncc(F)c(=O)[nH]1 | 12.6%
CCc1cc(S(=O)(=O)O)c2cc(C(C)C)cccc1-2 | 4.45%
Cc1ccccc1N1CCN(CCc2nnc3n2CCCC3)CC1 | 0.721%
CN1C(=O)c2ccccc2C1=O | 7.75% [at 116 µM]
Nc1nnnn1-c1ccccc1 | -1.8%
CCOC(=O)c1ccc(NC(=O)CN2CCCCC2)cc1 | 5.28%
Brc1ccccc1-c1ccccc1 | 19.9% [at 116 µM]
CCNC(=O)NCCCOc1cccc(CN2CCCCC2)c1 | -0.214%
CO/N=C(/C(=O)N[C@@H]1C(=O)N2C(C(=O)OCOC(=O)C(C)(C)C)=C(C)CS[C@H]12)c1csc(N)n1 | 3.92%
Cc1c(N)cccc1C(F)(F)F | 12.5%
OC[C@]1(O)OC[C@@H](O)[C@H](O)[C@@H]1O | 5.84%
COC(=O)c1cc(Cl)ccc1OC | 4.95%
CCCc1ncc(C(=O)O)s1 | 4.63%

SMILES | activity change, negative = cytotoxic
CCOc1ccc(NS(=O)(=O)c2ccc(N)cc2)nn1 | 9.28%
CCCc1c2oc(C(=O)O)cc(=O)c2cc2c(=O)cc(C(=O)O)n(CC)c12 | 9%
O=C(O)Cn1cnnn1 | 10.4%
COc1cc(OC)nc(O[C@H](C(=O)O)C(OC)(c2ccccc2)c2ccccc2)n1 | -5.25%
CCCCCCCCCCCCCCCCCCN(C)C | -3.6%
C=C(C)C(=O)OCC(O)CO (stereo unspecified) | 4.55%
CNC(=O)c1c(I)c(NC(C)=O)c(I)c(C(=O)O)c1I | 4.31%
Cc1nc([N+](=O)[O-])cn1-c1ccc([N+](=O)[O-])cc1 | 2.12%
O=C(CCCCCCCCC#CI)Oc1ccccc1 | -1.87%
C=CC[N+]1([C@H]2C[C@H]3[C@@H]4CC[C@H]5C[C@H](OC(C)=O)[C@@H](N6CCCCC6)C[C@]5(C)[C@H]4CC[C@]3(C)[C@H]2OC(=O)CC)CCCCC1 | 2.34%
CO/N=C(/C(=O)N[C@@H]1C(=O)N2C(C(=O)[O-])=C(C[n+]3ccn4ncccc43)CS[C@H]12)c1nsc(N)n1 | 11.5%
C/C(=N\O)[C@@H](C)NCC(C)(C)CN[C@H](C)/C(C)=N/O | 5.85%
CNC[C@H](O)[C@@H](O)[C@H](O)[C@H](O)CO | 9.91%
COc1ccc(CCC(C)=O)cc1 | 1.54%
Cc1ccccc1C(=O)N1CC/C(=N\OS(=O)(=O)O)c2ccc(Cl)cc21 | 0.65%
CCn1ccc(NS(=O)(=O)c2ccc(N)cc2)nc1=O | 6.6%
O=C(O)/C=C(\CC(=O)O)C(=O)O | 10.1%
[O-][n+]1cccc(/C(Cl)=N/OC[C@@H](O)CN2CCCCC2)c1 | 5.26%
CC1CC(=O)NN=C1c1ccc(NCC(C)(C)NCC(O)COc2cc(Cl)ccc2C#N)cc1 (stereo unspecified) | -11.9%

test: qHTS of pediatric cancer cell lines to identify multiple opportunities for drug repurposing: Primary screen for Rh18 cells (AID 1347102); conditions: Rh18 rhabdomyosarcoma viability, CellTiter-Glo luminescence, 48 h; series mostly up to 46 µM; activity change, negative = cytotoxic: at the top concentration; also: % is scaled to controls: 0 for no effect and ±100 for the full control effect; nearly all actives have a fitted effect of over 65% in size
In short: as §1

SMILES | activity change, negative = cytotoxic
Cn1c(=O)c2c(ncn2CC(=O)O)n(C)c1=O | 22.6%
O=[N+]([O-])c1nccn1CO[C@@H](CO)[C@H](O)CO | 7.44%
CC(=O)OCC(=O)Nc1cc(C#N)cc(NC(=O)COC(C)=O)c1Cl | 9.85%
CC1(C)O[C@@H]2C[C@H]3[C@@H]4C[C@H](F)C5=CC(=O)C=C[C@]5(C)[C@@]4(F)[C@@H](O)C[C@]3(C)[C@]2(C(=O)CO)O1 | -7.1%
CCCC(=O)Nc1ccc(O)c(C(C)=O)c1 | 15.5%
O=[N+]([O-])c1cncn1CCN1CCOCC1 | 11.2%
CCOc1ncc(F)c(=O)[nH]1 | 2.77%
CCc1cc(S(=O)(=O)O)c2cc(C(C)C)cccc1-2 | 5.43%
Cc1ccccc1N1CCN(CCc2nnc3n2CCCC3)CC1 | 10.8%
CN1C(=O)c2ccccc2C1=O | 17.4% [at 92.7 µM]
Nc1nnnn1-c1ccccc1 | 8.19%
CCOC(=O)c1ccc(NC(=O)CN2CCCCC2)cc1 | 4.76%
Brc1ccccc1-c1ccccc1 | 17% [at 92.7 µM]
CCNC(=O)NCCCOc1cccc(CN2CCCCC2)c1 | -6.11%
CO/N=C(/C(=O)N[C@@H]1C(=O)N2C(C(=O)OCOC(=O)C(C)(C)C)=C(C)CS[C@H]12)c1csc(N)n1 | -1.97%
Cc1c(N)cccc1C(F)(F)F | 8.91%
OC[C@]1(O)OC[C@@H](O)[C@H](O)[C@@H]1O | 10.4%
COC(=O)c1cc(Cl)ccc1OC | 9.33%
CCCc1ncc(C(=O)O)s1 | 17.4%

SMILES | activity change, negative = cytotoxic
CCOc1ccc(NS(=O)(=O)c2ccc(N)cc2)nn1 | 4.11%
CCCc1c2oc(C(=O)O)cc(=O)c2cc2c(=O)cc(C(=O)O)n(CC)c12 | 9.38%
O=C(O)Cn1cnnn1 | -2.4%
COc1cc(OC)nc(O[C@H](C(=O)O)C(OC)(c2ccccc2)c2ccccc2)n1 | -9.12%
CCCCCCCCCCCCCCCCCCN(C)C | 2.48%
C=C(C)C(=O)OCC(O)CO (stereo unspecified) | 3.92%
CNC(=O)c1c(I)c(NC(C)=O)c(I)c(C(=O)O)c1I | 15%
Cc1nc([N+](=O)[O-])cn1-c1ccc([N+](=O)[O-])cc1 | 10.4%
O=C(CCCCCCCCC#CI)Oc1ccccc1 | 3.39%
C=CC[N+]1([C@H]2C[C@H]3[C@@H]4CC[C@H]5C[C@H](OC(C)=O)[C@@H](N6CCCCC6)C[C@]5(C)[C@H]4CC[C@]3(C)[C@H]2OC(=O)CC)CCCCC1 | 17.7%
CO/N=C(/C(=O)N[C@@H]1C(=O)N2C(C(=O)[O-])=C(C[n+]3ccn4ncccc43)CS[C@H]12)c1nsc(N)n1 | 4.92%
C/C(=N\O)[C@@H](C)NCC(C)(C)CN[C@H](C)/C(C)=N/O | 4.83%
CNC[C@H](O)[C@@H](O)[C@H](O)[C@H](O)CO | 4.8%
COc1ccc(CCC(C)=O)cc1 | 10.1%
Cc1ccccc1C(=O)N1CC/C(=N\OS(=O)(=O)O)c2ccc(Cl)cc21 | 2.39%
CCn1ccc(NS(=O)(=O)c2ccc(N)cc2)nc1=O | 13%
O=C(O)/C=C(\CC(=O)O)C(=O)O | 15.1%
[O-][n+]1cccc(/C(Cl)=N/OC[C@@H](O)CN2CCCCC2)c1 | 6.91%
CC1CC(=O)NN=C1c1ccc(NCC(C)(C)NCC(O)COc2cc(Cl)ccc2C#N)cc1 (stereo unspecified) | -2.28%
